The source of these data is ChEMBL document CHEMBL3988442, “University of Dundee, Small-Polar-MMV Screening Library” (2021).

For some assays here: Entries with a potency or affinity are not part of this list.

Holding throughout (set-up): scale not given: direction of the effect not stated beside the values
Assay [1] has as its target Protein translocase subunit SecA (Escherichia coli (strain K12)) (UniProt P10408). Kind of assay: Assay to Identify E. coli SecA ATPase Inhibitors. The assay is classed as functional. Conditions: 30 µM.
Assay [2] addresses T1, Ubiquitin-activating enzyme e1, putative (Leishmania donovani (strain BPK282A1)) (UniProt E9BSI1).
T1 sequence (whole entry): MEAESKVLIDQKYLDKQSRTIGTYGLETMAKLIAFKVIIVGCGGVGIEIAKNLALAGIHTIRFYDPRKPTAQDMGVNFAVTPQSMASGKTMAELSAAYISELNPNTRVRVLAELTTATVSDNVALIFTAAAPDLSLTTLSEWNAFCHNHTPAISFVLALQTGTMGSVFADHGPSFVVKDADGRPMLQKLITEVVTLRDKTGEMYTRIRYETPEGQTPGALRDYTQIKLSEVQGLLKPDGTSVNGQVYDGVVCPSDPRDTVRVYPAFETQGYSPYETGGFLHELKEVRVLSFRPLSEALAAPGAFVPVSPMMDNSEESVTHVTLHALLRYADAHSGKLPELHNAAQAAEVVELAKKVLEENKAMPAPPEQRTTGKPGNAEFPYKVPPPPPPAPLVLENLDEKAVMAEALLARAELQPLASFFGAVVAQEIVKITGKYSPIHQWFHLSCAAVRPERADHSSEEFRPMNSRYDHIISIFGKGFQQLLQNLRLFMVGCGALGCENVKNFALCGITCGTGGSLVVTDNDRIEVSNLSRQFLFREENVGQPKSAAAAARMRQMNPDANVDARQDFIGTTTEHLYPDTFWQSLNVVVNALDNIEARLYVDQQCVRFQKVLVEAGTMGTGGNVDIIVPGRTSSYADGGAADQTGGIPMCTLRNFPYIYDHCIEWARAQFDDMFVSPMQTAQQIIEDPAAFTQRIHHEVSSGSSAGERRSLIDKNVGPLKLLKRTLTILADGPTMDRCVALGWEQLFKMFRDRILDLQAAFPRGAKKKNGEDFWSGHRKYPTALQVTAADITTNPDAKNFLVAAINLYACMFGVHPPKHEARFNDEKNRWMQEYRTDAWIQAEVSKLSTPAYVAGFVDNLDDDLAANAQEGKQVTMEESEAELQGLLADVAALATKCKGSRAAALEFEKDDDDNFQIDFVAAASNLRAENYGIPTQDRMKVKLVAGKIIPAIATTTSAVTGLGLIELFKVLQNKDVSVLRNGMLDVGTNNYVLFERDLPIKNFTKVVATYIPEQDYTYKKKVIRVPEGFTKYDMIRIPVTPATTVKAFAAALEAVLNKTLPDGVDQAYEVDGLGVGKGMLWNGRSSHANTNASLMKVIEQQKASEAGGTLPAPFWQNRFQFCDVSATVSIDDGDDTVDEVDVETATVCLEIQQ
Kind of assay: Leishmania donovani Ubiquitin Activating Enzyme (LdE1). The assay is classed as functional. Conditions: 30 µM.

Assay [3] addresses Sialic acid-binding Ig-like lectin 9 (Homo sapiens) (UniProt Q9Y336). The assay is described as follows: Hs-Siglec9 ALPHAscreen SOP 20170721. Particulars: 10 µM. A general note: In Alpha technology, singlet oxygen from a donor bead excites a nearby acceptor bead.
In another assay the test system is Trypanosoma cruzi. The assay is described as follows: Trypanosoma cruzi phosphomannomutase and mannose-1-phosphate guanylyltransferase assay. The assay is classed as functional. Conditions: 10 µM.
Assay [4] has as its target T2, Arginase-2, mitochondrial (Homo sapiens) (UniProt P78540).
T2 sequence (whole entry): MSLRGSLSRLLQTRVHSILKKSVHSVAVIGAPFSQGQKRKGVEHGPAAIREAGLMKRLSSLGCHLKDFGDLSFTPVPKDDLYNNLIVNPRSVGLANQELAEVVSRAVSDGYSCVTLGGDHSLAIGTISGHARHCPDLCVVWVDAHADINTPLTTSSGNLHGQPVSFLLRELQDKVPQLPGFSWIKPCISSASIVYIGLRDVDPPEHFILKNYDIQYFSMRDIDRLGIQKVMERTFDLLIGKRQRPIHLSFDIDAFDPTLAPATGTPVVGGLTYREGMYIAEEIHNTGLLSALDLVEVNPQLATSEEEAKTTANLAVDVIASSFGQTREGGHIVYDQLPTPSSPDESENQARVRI
Kind of assay: in vitro enzyme assay to detect the production of urea directly proportional to the activity of Arginase II. Also: in the data most compounds retested in dose-response had high values. The assay is classed as functional. Particulars: 33.3 µM.

In assay [5] the target is T3, Proteasome subunit beta (Trypanosoma cruzi) (UniProt O96673).
T3 sequence (whole entry): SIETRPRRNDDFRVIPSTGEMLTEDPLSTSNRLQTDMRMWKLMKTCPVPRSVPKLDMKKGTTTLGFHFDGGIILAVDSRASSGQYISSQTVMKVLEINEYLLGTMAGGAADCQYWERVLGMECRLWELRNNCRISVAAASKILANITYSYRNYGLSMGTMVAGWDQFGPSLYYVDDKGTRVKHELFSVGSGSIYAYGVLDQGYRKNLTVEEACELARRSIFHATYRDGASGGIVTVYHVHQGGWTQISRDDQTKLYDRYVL
The assay is described as follows: Trypanosoma cruzi proteasome chymotrypsin-like activity (TcProtChymo) assay. Also: in the data most compounds retested in dose-response had high values. The assay is classed as functional. Conditions: 9.37 µM.

Another assay is filed under the species Homo sapiens. The assay is described as follows: To identify inhibition of the IFN signalling (Jak-Stat) pathway via expression of an eGFP reporter gene under the control of an IFN-stimulated response element (ISRE) containing MxA promoter. The assay is classed as functional. Particulars: 30 µM. For orientation: In a reporter assay the amount or activity of a reporter protein is the signal.

The target of assay [6] is T4, Tyrosyl-tRNA synthetase, putative (Trypanosoma cruzi (strain CL Brener)) (UniProt Q4DSP6).
T4 sequence (whole entry): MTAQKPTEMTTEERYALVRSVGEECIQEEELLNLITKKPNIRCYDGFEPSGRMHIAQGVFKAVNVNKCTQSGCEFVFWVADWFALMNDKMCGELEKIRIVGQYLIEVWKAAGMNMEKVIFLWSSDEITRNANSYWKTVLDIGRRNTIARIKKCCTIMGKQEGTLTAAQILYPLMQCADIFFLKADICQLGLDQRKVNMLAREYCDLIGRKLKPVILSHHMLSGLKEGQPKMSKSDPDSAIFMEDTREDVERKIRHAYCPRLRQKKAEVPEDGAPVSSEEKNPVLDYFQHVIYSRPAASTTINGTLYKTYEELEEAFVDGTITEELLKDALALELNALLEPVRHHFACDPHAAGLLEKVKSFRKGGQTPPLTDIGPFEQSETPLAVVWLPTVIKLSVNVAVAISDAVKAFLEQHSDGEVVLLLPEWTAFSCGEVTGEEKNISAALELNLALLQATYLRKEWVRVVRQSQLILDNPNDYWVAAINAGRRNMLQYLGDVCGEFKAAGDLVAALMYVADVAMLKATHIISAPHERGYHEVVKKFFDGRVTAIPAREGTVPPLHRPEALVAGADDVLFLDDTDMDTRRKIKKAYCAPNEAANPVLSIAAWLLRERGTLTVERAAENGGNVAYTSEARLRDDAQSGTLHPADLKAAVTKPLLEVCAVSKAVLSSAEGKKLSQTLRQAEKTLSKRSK
The assay is described as follows: Trypanosoma cruzi tyrosyl tRNA synthetase (TcYRS) _High Tyrosine SOP. Also: in the data most compounds retested in dose-response had high values. The assay is classed as functional. Particulars: 30 µM.

Assay [7] has as its target T4, Tyrosyl-tRNA synthetase, putative (Trypanosoma cruzi (strain CL Brener)). Kind of assay: Trypanosoma cruzi tyrosyl tRNA synthetase (TcYRS) SOP. It counts as functional. Conditions: 30 µM.
For assay [8], the target named is Chromo domain-containing protein 1 (Saccharomyces cerevisiae (strain ATCC 204508 / S288c) (Baker's yeast)) (UniProt P32657). The assay is described as follows: ScCHD-1 Enzyme Inhibition Assay. Also: in the data most compounds retested in dose-response had high values. Particulars: 30 µM. The assay is classed as functional.
Chain of Chromo domain-containing protein 1 (Saccharomyces cerevisiae (strain ATCC 204508 / S288c) (Baker's yeast)) (P32657 whole entry, the tested form may be a part): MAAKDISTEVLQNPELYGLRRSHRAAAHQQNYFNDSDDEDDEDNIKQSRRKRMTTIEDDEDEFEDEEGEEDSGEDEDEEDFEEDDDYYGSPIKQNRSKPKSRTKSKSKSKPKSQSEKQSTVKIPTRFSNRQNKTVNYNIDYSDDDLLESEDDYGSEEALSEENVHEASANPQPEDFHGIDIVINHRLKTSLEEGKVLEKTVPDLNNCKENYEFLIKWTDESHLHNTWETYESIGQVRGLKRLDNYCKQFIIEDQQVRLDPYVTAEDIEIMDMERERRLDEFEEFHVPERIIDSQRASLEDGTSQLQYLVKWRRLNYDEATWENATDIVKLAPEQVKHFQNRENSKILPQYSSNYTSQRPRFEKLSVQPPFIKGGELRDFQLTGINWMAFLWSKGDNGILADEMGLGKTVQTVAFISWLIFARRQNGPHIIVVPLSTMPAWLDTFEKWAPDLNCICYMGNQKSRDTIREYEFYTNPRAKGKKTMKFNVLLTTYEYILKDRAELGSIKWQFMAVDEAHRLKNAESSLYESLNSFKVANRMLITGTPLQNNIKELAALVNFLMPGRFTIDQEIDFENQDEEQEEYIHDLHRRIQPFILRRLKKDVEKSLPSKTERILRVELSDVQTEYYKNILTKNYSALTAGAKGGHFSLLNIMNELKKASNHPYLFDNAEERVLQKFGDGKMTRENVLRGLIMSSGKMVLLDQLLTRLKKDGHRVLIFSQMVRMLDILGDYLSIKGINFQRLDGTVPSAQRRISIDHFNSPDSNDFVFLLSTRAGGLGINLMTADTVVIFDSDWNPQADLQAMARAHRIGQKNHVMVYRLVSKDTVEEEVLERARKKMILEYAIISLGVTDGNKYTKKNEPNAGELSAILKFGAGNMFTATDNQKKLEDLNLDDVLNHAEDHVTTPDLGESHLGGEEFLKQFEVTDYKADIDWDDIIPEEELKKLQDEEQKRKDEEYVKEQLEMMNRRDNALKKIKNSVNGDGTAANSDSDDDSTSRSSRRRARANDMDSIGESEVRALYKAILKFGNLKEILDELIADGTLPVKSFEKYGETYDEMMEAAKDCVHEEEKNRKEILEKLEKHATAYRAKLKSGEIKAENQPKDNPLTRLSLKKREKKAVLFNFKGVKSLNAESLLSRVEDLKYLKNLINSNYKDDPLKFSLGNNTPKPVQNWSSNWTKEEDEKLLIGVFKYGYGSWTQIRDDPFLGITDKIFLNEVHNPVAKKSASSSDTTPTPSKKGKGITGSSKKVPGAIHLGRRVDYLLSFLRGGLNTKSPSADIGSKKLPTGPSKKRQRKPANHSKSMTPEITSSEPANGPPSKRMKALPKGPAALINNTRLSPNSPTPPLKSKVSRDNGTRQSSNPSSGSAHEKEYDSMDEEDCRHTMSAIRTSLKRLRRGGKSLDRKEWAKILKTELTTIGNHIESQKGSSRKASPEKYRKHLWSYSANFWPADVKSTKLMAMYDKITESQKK

Chain of Protein translocase subunit SecA (Escherichia coli (strain K12)) (P10408 whole entry): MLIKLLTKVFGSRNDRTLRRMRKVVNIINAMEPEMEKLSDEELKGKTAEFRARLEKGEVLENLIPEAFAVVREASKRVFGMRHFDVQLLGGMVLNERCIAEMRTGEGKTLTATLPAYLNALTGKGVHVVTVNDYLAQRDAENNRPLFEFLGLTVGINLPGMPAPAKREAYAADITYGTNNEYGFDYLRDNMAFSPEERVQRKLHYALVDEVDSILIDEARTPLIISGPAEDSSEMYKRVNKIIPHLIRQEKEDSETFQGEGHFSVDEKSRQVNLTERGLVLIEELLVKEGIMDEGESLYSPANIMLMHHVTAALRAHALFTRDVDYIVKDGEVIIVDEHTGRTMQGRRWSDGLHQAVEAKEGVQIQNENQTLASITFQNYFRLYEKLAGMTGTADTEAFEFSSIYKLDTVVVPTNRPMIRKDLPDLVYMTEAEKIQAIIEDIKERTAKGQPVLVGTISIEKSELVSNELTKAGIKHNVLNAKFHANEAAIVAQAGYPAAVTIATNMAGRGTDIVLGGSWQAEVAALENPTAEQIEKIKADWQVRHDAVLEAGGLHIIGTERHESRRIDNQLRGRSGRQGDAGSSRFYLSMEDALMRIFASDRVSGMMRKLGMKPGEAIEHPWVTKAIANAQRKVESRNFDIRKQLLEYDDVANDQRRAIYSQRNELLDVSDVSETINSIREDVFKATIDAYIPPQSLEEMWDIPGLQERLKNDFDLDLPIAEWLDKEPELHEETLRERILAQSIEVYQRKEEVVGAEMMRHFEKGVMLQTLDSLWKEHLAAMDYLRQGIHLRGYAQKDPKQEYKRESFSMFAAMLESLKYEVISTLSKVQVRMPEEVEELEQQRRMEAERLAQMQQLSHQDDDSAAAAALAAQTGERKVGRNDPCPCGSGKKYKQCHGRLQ
Chain of Sialic acid-binding Ig-like lectin 9 (Homo sapiens) (Q9Y336 whole entry): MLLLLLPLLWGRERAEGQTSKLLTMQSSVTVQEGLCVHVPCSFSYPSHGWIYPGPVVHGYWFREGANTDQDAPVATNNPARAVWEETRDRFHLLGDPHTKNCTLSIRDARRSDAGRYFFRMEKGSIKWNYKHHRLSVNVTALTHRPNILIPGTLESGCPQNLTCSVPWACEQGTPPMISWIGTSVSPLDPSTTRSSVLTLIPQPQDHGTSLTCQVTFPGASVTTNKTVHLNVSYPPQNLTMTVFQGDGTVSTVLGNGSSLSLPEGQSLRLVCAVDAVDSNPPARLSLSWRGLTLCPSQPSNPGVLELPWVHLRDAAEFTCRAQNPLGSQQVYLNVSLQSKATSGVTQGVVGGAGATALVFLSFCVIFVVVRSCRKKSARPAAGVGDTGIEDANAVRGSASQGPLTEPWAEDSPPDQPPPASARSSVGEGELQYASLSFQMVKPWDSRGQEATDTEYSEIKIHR

`COc1ccc(CNC(=O)N2CCC(Cc3cnn(C)c3)C2)cc1C` (stereo not given): the Percent Effect is -1.91% in [1]; 7.69% in assay [2]; -4.56% in assay [3]; 8.36% in the assay with Trypanosoma cruzi; 4.92% in [4]; 11.2% in assay [5]. Further, the Percent Effect is 10.9% in the assay filed under Homo sapiens, 0.478% in [6], 13.2% in assay [7] and -4.08% in assay [8].
With `CCOC1COC2(CCN(Cc3cccc(F)c3)CC2)C1` (stereo not given), the Percent Effect was -1.34% in assay [1]; 14.3% in [2]; -2.76% in [3]; -1.13% in the assay with Trypanosoma cruzi; 0.457% in [4]; 5.75% in assay [5]. Moreover, the Percent Effect in the assay filed under Homo sapiens is 21.4%; in [6], 2.9%; in [7] it was 7.5%; in assay [8], -7.79%.
`CC(C)CN(Cc1nc2c(cnn2C)c(=O)[nH]1)C(C)C`: the Percent Effect is -1.52% in [1]; 10.3% in [2]; -1.47% in [3]; 5.92% with Trypanosoma cruzi; 7.38% in [4]; -3.5% in [5]. Further, the Percent Effect was -18.2% in the assay filed under Homo sapiens, 5.26% in [6], 18.1% in assay [7] and 0.0184% in assay [8].
Consider `O=C1N(CC2CC2)CCC12CCN(c1ncccn1)CC2`, for which the Percent Effect is 2.77% in [1]; 16.9% in [2]; -4.8% in [3]; -3% with Trypanosoma cruzi; 2.74% in [4]; 16.7% in assay [5]. Also, the Percent Effect in the assay listed under Homo sapiens is 12.4%; in assay [6], 6.76%; in [7], 10%; in [8], -10.6%.
For `CCS(=O)(=O)CCN1CCC(N(C)Cc2noc(C(C)C)n2)C1` (stereo not given), the Percent Effect in assay [1] is -8.69%; in [2], 13%; in [3] it was 9.47%; in the assay with Trypanosoma cruzi, -1.87%; in assay [4], -0.205%; in [5], 10.3%. Moreover, the Percent Effect was 10.2% in the assay listed under Homo sapiens, 4.9% in assay [6], 11.8% in assay [7] and -6.07% in assay [8].
As for `O=C(CN1CCCS1(=O)=O)NCCOc1ccc2c(c1)CCC2`, the Percent Effect in assay [1] was -6.62%; in assay [2], 2.56%; in [3], 4.23%; in the assay on Trypanosoma cruzi, 3.66%; in assay [4], 5.74%; in assay [5] it was -10.2%. The Percent Effect in the assay listed under Homo sapiens was 6.45%; in assay [6], 1.44%; in assay [7] it was 6.02%; in assay [8], -2.78%.
For the compound `O=C1COC2(CCN(C(=O)c3ccco3)CC2)CN1Cc1cccnc1`, the Percent Effect is -3.74% in assay [1]; 14.3% in assay [2]; -1.08% in assay [3]; -2.25% in the assay with Trypanosoma cruzi; -0.457% in [4]; 3.86% in assay [5]. For the same compound, the Percent Effect in the assay filed under Homo sapiens is -5.38%; in assay [6], 7.73%; in assay [7], 15%; in assay [8] it was -5.67%.
With `O=C(O)c1cc(S(=O)(=O)N2CCOc3ccccc32)ccc1F`, the Percent Effect in assay [1] is -6.51%; in assay [2], 10.3%; in assay [3], -10.2%; in the assay on Trypanosoma cruzi, 5.54%; in [4] it was -0.82%; in [5] it was 10.8%. In addition, the Percent Effect in the assay listed under Homo sapiens is -4.8%; in [6] it was -0.478%; in [7], 18.1%; in assay [8] it was -3.79%.
Consider `Cc1noc(C(C)C)c1C(=O)NCCCN1CCCC1`, for which the Percent Effect is -2.44% in assay [1]; 26% in assay [2]; 0.986% in assay [3]; 1.12% in the assay on Trypanosoma cruzi; -3.48% in [4]; 12.1% in assay [5]. Besides, the Percent Effect in the assay filed under Homo sapiens was 8.55%; in [6], 7.84%; in assay [7], 30.6%; in [8], -13.2%.
Take `CS(=O)(=O)N1CCC(c2nnc3ccc(C(=O)N4CCCC4)cn23)C1` (stereo not given): the Percent Effect in assay [1] is -4.16%; in assay [2], -42.9%; in [3], -5.27%; with Trypanosoma cruzi, -3.8%; in [4], -2.02%; in assay [5] it was 16.9%. Moreover, the Percent Effect in the assay filed under Homo sapiens is 6.07%; in assay [6] it was 0.526%; in [7], 5.13%; in [8], -3.44%.
With `Cc1ccc(-c2cc(CN3CCOC(Cn4cncn4)C3)on2)cc1` (stereo not given), the Percent Effect in assay [1] was -2.91%; in assay [2], 5.2%; in [3], 4.78%; in the assay on Trypanosoma cruzi, -0.56%; in assay [4], -1.43%; in assay [5], 1.4%. Further, the Percent Effect in the assay listed under Homo sapiens is 12.8%; in assay [6] it was 10.8%; in [7], 18.8%; in assay [8], -5.72%.
